# Assay results taken from the supplement of paper PMC12636033.
# ± gives the standard deviation of the averaged measurements. Over roughly 33,000 sequences, “E-score (rank enrichment, -0.5 to 0.5)” has its median near -0.0043; the highest 2% begin near 0.24. The full list was thinned out, with the highest values kept by preference.
# Test system: 2Sp-muMax20 (muMax20 with two 2,6-bis(methyl)pyridine Cys staples)
# Assay: PBM 8-mer E-score (E-score (rank enrichment, -0.5 to 0.5)); higher = stronger preferential binding
# Protocol: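 Protein binding microarray (universal PBM chip covering all 10-mers in fixed probe flanks) with chemically synthesized human Max(13-93) bHLH-LZ analogs (not full-length Max) bearing noncanonical residues (hArg, Tha, Aib, Nle at 65) and aromatic Cys staples. Read-out per 8-mer (and its reverse complement): E-score (rank-based enrichment, -0.5 to 0.5) and Z-score of median probe intensity.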
row,Sequence,PBM 8-mer E-score
1,ATATATTG,0.221 ± 0.0031
2,CCATCGAC,-0.131 ± 0.028
3,CATTGTCA,-0.0464 ± 0.016
4,ATCAACTC,0.0114 ± 0.058
5,ATGGTATG,0.0455 ± 0.0021
6,TAACATTA,0.114 ± 0.082
7,ACTAAATA,0.249 ± 0.018
8,GCCGAAGA,-0.0625 ± 0.053
9,GTAATATA,0.255 ± 0.07
10,ATAATAAT,0.14 ± 0.084
11,TGGTATAA,0.219 ± 0.019
12,CATACGTA,0.297 ± 0.012
13,ACCCTCCA,0.168 ± 0.0021
14,AATAGGTA,0.198 ± 0.0069
15,ATAAAGCA,0.241 ± 0.014
16,AACCTCTG,-0.064 ± 0.059
17,CGATCCTC,-0.0245 ± 0.032
18,CCATATGG,0.295 ± 0.008
19,CGTGGAAA,0.257 ± 0.038
20,ATATCTTA,0.19 ± 0.0044
21,TTCGAAAA,0.0928 ± 0.011
22,TACAAGAA,0.213 ± 0.018
23,CCGTTCAA,0.137 ± 0.026
24,ACGCGCGC,0.206 ± 0.0084
25,ATGGGGTC,0.0299 ± 0.041

row,Sequence,PBM 8-mer E-score
1,CGCTCCTA,-0.177 ± 0.024
2,CTACAGCA,0.0474 ± 0.16
3,ACACATGG,0.194 ± 0.019
4,ATACATTC,0.2884 ± 0.0017
5,TAGGATCA,-0.0923 ± 0.052
6,CGCTTTAG,0.0627 ± 0.011
7,CATGGCCA,0.0303 ± 0.016
8,CAAATCAA,0.237 ± 0.0084
9,CAATATTC,0.0714 ± 0.068
10,GCAAATCC,-0.0919 ± 0.086
11,ACCCTCGT,0.00159 ± 0.081
12,GACAGGTC,-0.12 ± 0.088
13,GAGGCGCA,0.0587 ± 0.03
14,CGGGTCAC,-0.118 ± 0.034
15,GCATATTA,0.153 ± 0.0097
16,ATCAAGAC,-0.00991 ± 0.011
17,AAACAATT,0.252 ± 0.046
18,AATTATCC,0.0373 ± 0.0027
19,CCCGCCCG,0.16 ± 0.065
20,GTCTGGAA,-0.0499 ± 0.016
21,TGGGAGAA,0.0249 ± 0.058
22,ACCAATAG,-0.0592 ± 0.066
23,AACGTCAT,0.0419 ± 0.012
24,ACCCACGT,0.284 ± 0.0034
25,AAAATAAA,0.103 ± 0.018

row,Sequence,PBM 8-mer E-score
1,ATCGAAGC,-0.0587 ± 0.14
2,ACCGGTCG,-0.287 ± 0.03
3,ATATTACA,0.157 ± 0.058
4,ATCACGAT,0.00138 ± 0.12
5,GCGGCAGA,-0.228 ± 0.049
6,ATATTGAA,0.0994 ± 0.059
7,AGGTGTCG,-0.0243 ± 0.082
8,GATCCGAC,-0.198 ± 0.026
9,ACCCCCAA,-0.142 ± 0.059
10,AATCACAG,-0.0564 ± 0.011
11,GTATATAA,0.125 ± 0.0038
12,CTTGTATA,0.17 ± 0.0046
13,ACTATTAT,0.142 ± 0.1
14,AACCCCAA,0.249 ± 0.062
15,GCCACCCA,-0.126 ± 0.068
16,ACGTGGTA,0.146 ± 0.11
17,CCCTTCAC,0.0356 ± 0.018
18,AATGAATA,0.259 ± 0.064
19,CATGATAA,0.267 ± 0.065
20,CCCAACTA,0.161 ± 0.022
21,CTGCAATA,0.0295 ± 0.0051
22,AGATGTAG,0.167 ± 0.023
23,GGCCTTAA,0.0324 ± 0.052
24,ACATGTGC,0.283 ± 0.052
25,AGCGGGGC,-0.0319 ± 0.078

row,Sequence,PBM 8-mer E-score
1,ATTATATG,0.198 ± 0.017
2,AATTATAA,0.3 ± 0.026
3,AACACACA,0.118 ± 0.081
4,ATCGGGAA,-0.0836 ± 0.067
5,CAGCGAAA,-0.113 ± 0.0075
6,ACGCCTTC,-0.0956 ± 0.053
7,GACAGATC,0.0282 ± 0.0066
8,CCTGGCTC,-0.193 ± 0.028
9,TCGAGAAA,0.0513 ± 0.046
10,ATTCTAGG,-0.0261 ± 0.025
11,AAAAGTGG,0.159 ± 0.0062
12,CACCCTCG,0.07079 ± 0.00033
13,AAGTTCTA,0.0127 ± 0.022
14,ATCCTGTG,-0.0686 ± 0.032
15,AAGACCCC,0.0259 ± 0.047
16,AATTGGGG,0.228 ± 0.06
17,CAAGACGG,-0.109 ± 0.028
18,GTTAACTA,0.2576 ± 0.002
19,CGATATAA,0.24 ± 0.0019
20,GAATAGAC,0.104 ± 0.096
21,GTACGCAA,-0.0841 ± 0.033
22,CGATATAC,0.0494 ± 0.11
23,ATCATGTC,0.25 ± 0.02
24,ATTCGACA,-0.0611 ± 0.091
25,ACGTAGAG,-0.0148 ± 0.051

row,Sequence,PBM 8-mer E-score
1,AATCATGG,0.129 ± 0.0058
2,ACGTTATC,0.034 ± 0.046
3,AACAGATC,0.243 ± 0.058
4,CACGGATC,-0.305 ± 0.0061
5,ATTTTGTA,0.239 ± 0.12
6,ATCACGCG,0.247 ± 0.015
7,AATGGCAA,0.00112 ± 0.089
8,CTGATTCA,-0.006 ± 0.016
9,ACGGGGCG,0.0718 ± 0.047
10,GACGCGCC,-0.0693 ± 0.078
11,GACTTTGA,0.147 ± 0.062
12,CAATAAAA,0.294 ± 0.052
13,CGTGGGTA,0.0577 ± 0.045
14,GCATGCAC,0.216 ± 0.023
15,CCCACCAA,0.127 ± 0.019
16,AATAAAAG,0.25 ± 0.074
17,AAAAATAT,0.244 ± 0.024
18,AAGGATAT,0.0821 ± 0.052
19,GAAATAAC,-0.1 ± 0.05
20,AACCGTAA,0.0404 ± 0.047
21,GTTAATGA,0.181 ± 0.1
22,ACTGACTA,-0.00544 ± 0.014
23,CTCCCCCA,-0.103 ± 0.12
24,AAATACGC,0.236 ± 0.058
25,GTAGTTGA,0.116 ± 0.0092

row,Sequence,PBM 8-mer E-score
1,ATAAAAGG,0.0278 ± 0.023
2,CCTGAAGC,-0.0531 ± 0.025
3,ATGTGAAA,0.319 ± 0.026
4,ACGTATAA,0.125 ± 0.024
5,ATGTACCA,-0.0255 ± 0.13
6,ACACGTGC,0.407 ± 0.024
7,ATTATGTC,-0.0254 ± 0.039
8,GTACTAAC,0.127 ± 0.038
9,GACTATGC,0.0616 ± 0.023
10,CGGTTACG,-0.19 ± 0.072
11,CGTCCCAG,-0.132 ± 0.0026
12,AGGTGCGC,-0.139 ± 0.056
13,ACCCACCC,0.424 ± 0.043
14,ATCATGAA,0.144 ± 0.037
15,CATGATTA,0.24 ± 0.025
16,GCTAAACA,-0.106 ± 0.062
17,ATAATTAA,0.183 ± 0.096
18,CATATAAA,0.323 ± 0.008
19,GTTGTATA,0.167 ± 0.024
20,GCTAGCTA,-0.00454 ± 0.02
21,ATATATCG,0.0892 ± 0.031
22,CGCTATAG,0.0363 ± 0.071
23,CTCCCCTA,0.106 ± 0.087
24,TACAGGTA,0.0603 ± 0.031
25,ATCTTAGA,0.0255 ± 0.036

row,Sequence,PBM 8-mer E-score
1,ATCTAGTA,0.0613 ± 0.095
2,CGTTGAAC,-0.0586 ± 0.068
3,AAACATAA,0.289 ± 0.0052
4,CTATCCTC,0.0112 ± 0.011
5,CGTGGAAG,0.163 ± 0.035
6,AACACACT,0.249 ± 0.0053
7,GTTGAAGA,0.0675 ± 0.033
8,ACACTTCG,-0.0252 ± 0.098
9,CCCCCACG,0.0635 ± 0.0042
10,ATGAGGGC,0.115 ± 0.015
11,TTACGTAA,0.2354 ± 0.0003
12,ATAGACTC,0.154 ± 0.021
13,CTCATGTC,-0.0319 ± 0.027
14,ATGCATTC,0.285 ± 0.048
15,ATAATTTG,0.183 ± 0.083
16,TATTCAAA,0.197 ± 0.036
17,AGACGTGC,-0.145 ± 0.021
18,AGCCGGTG,-0.254 ± 0.045
19,ACCTTGAT,0.0217 ± 0.046
20,GCCTTAGC,-0.154 ± 0.029
21,GGGGTCGA,-0.0201 ± 0.04
22,CGCTACCA,-0.1194 ± 0.00063
